Here are results for six compounds from PubChem BioAssay (NCI).

Some test systems named below: NCI-H23 lung; NCI-H226 lung; HOP-62 NSCLC; NCI-H460 lung; HOP-92 NSCLC; NCI-H522 lung; 786-0 renal; DU-145 prostate; K-562 leukemia; MALME-3M melanoma; MDA-MB-231 breast; RXF 393 renal; SF-268 CNS; SF-295 CNS; SF-539 CNS; UACC-257 melanoma; M14 melanoma.
Test in all cases: NCI-60 one-dose screen, 48 h (100 = growth as untreated, 0 = no growth, -100 = all killed)
Another test has as its system NCI-H322M lung. The following applies: 10 µM unless noted.
Another test deals with A549/ATCC NSCLC. The following applies: 10 µM unless noted.
Another test has as its system COLO 205 colon. The following applies: 10 µM unless noted.

Several values for one entry are separate records, joined by “and”; a condition that tells them apart may be missing. Identical values can stand only once. The panel holds about 83,000 compounds, 20% with a hit somewhere; the sample as a whole holds those more often.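 Method: cells in 96-well plates; compound added at one concentration; 48 h incubation; percent growth measured; values under 10 scored active.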 Unmarked numbers belong to inactive results. Activity calls are given as the source filed them.

As to `COc1ccc(Oc2nc(Nc3ccc(N4CCOCC4)cc3)ncc2NC(=O)c2cccc(C(F)(F)F)c2)cc1`, the growth in the test with NCI-H23 lung (10 µM unless noted) is 87.3%; in the test on NCI-H226 lung (10 µM unless noted), 81.2%; in the test on NCI-H322M lung it was 83.6%; with HOP-62 NSCLC (10 µM unless noted), 94.4%; in the test on NCI-H460 lung (10 µM unless noted), 70.2%; in the test with HOP-92 NSCLC (10 µM unless noted), 76.7%. Moreover, the growth in the test with NCI-H522 lung (10 µM unless noted) is 0.64% (active); in the test with A549/ATCC NSCLC, 66%; in the test on 786-0 renal (10 µM unless noted), 87.8%; in the test with COLO 205 colon, 84.8%; in the test on DU-145 prostate (10 µM unless noted) it was 91.9%; in the test on K-562 leukemia (10 µM unless noted) it was 56%. Moreover, the growth was 97.5% in the test on MALME-3M melanoma (10 µM unless noted); 69.1% in the test with MDA-MB-231 breast (10 µM unless noted); 65.6% with RXF 393 renal (10 µM unless noted); 89.5% in the test on SF-268 CNS (10 µM unless noted); 85.6% with SF-295 CNS (10 µM unless noted); 77.3% in the test on SF-539 CNS (10 µM unless noted). For the same compound, in the test with UACC-257 melanoma (10 µM unless noted), the growth was 98.2%.

`CCN(Cc1ccccc1)c1ccc(/C=C2\COc3ccccc3C2=O)cc1`: the growth is 97.2% in the test with NCI-H23 lung (10 µM); 37.1% in the test on NCI-H23 lung (100 µM); 95.4% in the test with NCI-H226 lung (10 µM); 50.9% in the test with NCI-H226 lung (100 µM); 75.9% [100 µM] with NCI-H322M lung; 89.6% in the test with HOP-62 NSCLC (10 µM). The growth in the test with HOP-62 NSCLC (100 µM) is 56.8%; with NCI-H460 lung (10 µM), 100%; in the test with NCI-H460 lung (100 µM) it was 45.8%; in the test with HOP-92 NSCLC (10 µM) it was 85.9%; with HOP-92 NSCLC (100 µM), 23%; with NCI-H522 lung (10 µM) it was 88.5%. The growth with NCI-H522 lung (100 µM) is 2.07% (active); with 786-0 renal (10 µM) it was 86.9%; with 786-0 renal (100 µM), 54.5%; with DU-145 prostate (10 µM) it was 101%; with DU-145 prostate (100 µM), 47.8%; with K-562 leukemia (10 µM), 78.4%. The growth in the test with K-562 leukemia (100 µM) was 6.4% (active); with MALME-3M melanoma (10 µM) it was 99.1%; in the test on MALME-3M melanoma (100 µM) it was 54.5%; in the test with MDA-MB-231 breast (10 µM), 101%; with MDA-MB-231 breast (100 µM), 43%; with RXF 393 renal (10 µM) it was 109%. Further, the growth is 37.3% in the test with RXF 393 renal (100 µM); 101% with SF-268 CNS (10 µM); 54.7% in the test with SF-268 CNS (100 µM); 94.4% with SF-295 CNS (10 µM); 54.4% in the test with SF-295 CNS (100 µM); 97.3% in the test with SF-539 CNS (10 µM). Further, the growth was 61.1% in the test on SF-539 CNS (100 µM); 92.6% with UACC-257 melanoma (10 µM); 42.8% in the test with UACC-257 melanoma (100 µM); 97.4% in the test with M14 melanoma (10 µM); 28.9% in the test with M14 melanoma (100 µM).

For the compound `CCOc1ccc(C(=O)Cc2ccccc2)cc1`, the growth in the test on NCI-H23 lung (10 µM unless noted) is 115% and 105%; with NCI-H226 lung (10 µM unless noted) it was 99.1%; in the test on NCI-H322M lung, 114%; in the test on HOP-62 NSCLC (10 µM unless noted) it was 97.3% and 121%; in the test with NCI-H460 lung (10 µM unless noted), 110% and 112%; in the test with HOP-92 NSCLC (10 µM unless noted) it was 108% and 102%. Besides, the growth is 93.8% and 102% in the test with NCI-H522 lung (10 µM unless noted); 98.9% and 99.4% in the test on A549/ATCC NSCLC; 93.2% and 103% in the test with 786-0 renal (10 µM unless noted); 120% and 125% with COLO 205 colon; 105% and 112% with DU-145 prostate (10 µM unless noted); 108% and 103% in the test on K-562 leukemia (10 µM unless noted). For the same compound, the growth in the test with MALME-3M melanoma (10 µM unless noted) was 101%; in the test with MDA-MB-231 breast (10 µM unless noted), 113% and 102%; in the test on RXF 393 renal (10 µM unless noted) it was 117% and 96.4%; in the test with SF-268 CNS (10 µM unless noted), 110% and 117%; in the test with SF-295 CNS (10 µM unless noted), 121% and 89.3%; in the test with SF-539 CNS (10 µM unless noted), 101% and 116%. For the same compound, the growth with UACC-257 melanoma (10 µM unless noted) was 110% and 99.2%; in the test with M14 melanoma (10 µM unless noted), 114% and 106%.

Regarding `O=C(Nc1ccccc1C(=O)N/N=C(\c1ccccc1)c1ccccn1)c1ccccc1`, the growth in the test with NCI-H23 lung (10 µM unless noted) was 24.9%; with NCI-H226 lung (10 µM unless noted) it was 18.1%; with NCI-H322M lung, 29.1%; in the test with HOP-62 NSCLC (10 µM unless noted) it was 9.93% (active); with NCI-H460 lung (10 µM unless noted), -0.498% (active); with HOP-92 NSCLC (10 µM unless noted), 34.9%. Also, the growth in the test with NCI-H522 lung (10 µM unless noted) is 0.831% (active); in the test with A549/ATCC NSCLC it was 9.7% (active); with 786-0 renal (10 µM unless noted), 9.15% (active); in the test with COLO 205 colon, 5.09% (active); in the test with DU-145 prostate (10 µM unless noted), 14.1%; with K-562 leukemia (10 µM unless noted), 12.5%. Further, the growth in the test with MALME-3M melanoma (10 µM unless noted) was 35.1%; in the test with MDA-MB-231 breast (10 µM unless noted), 22.5%; in the test with RXF 393 renal (10 µM unless noted), 21.4%; in the test with SF-268 CNS (10 µM unless noted), 15.5%; in the test with SF-295 CNS (10 µM unless noted), 17.9%; in the test with SF-539 CNS (10 µM unless noted) it was 8.36% (active). The values for the growth with UACC-257 melanoma (10 µM unless noted) and with M14 melanoma (10 µM unless noted) were -10.4% (active) and -12.9% (active), respectively.

For `Cc1ccc2nc3ccccc3c(NCc3ccc(Cl)cc3)c2c1`, the growth is 46% in the test with NCI-H23 lung (10 µM unless noted); 72.3% in the test on NCI-H226 lung (10 µM unless noted); 55.9% with NCI-H322M lung; 65.3% in the test on HOP-62 NSCLC (10 µM unless noted); 29.5% in the test on NCI-H460 lung (10 µM unless noted); -4.63% (active) in the test with HOP-92 NSCLC (10 µM unless noted). Further, the growth in the test on NCI-H522 lung (10 µM unless noted) was 54.2%; in the test on A549/ATCC NSCLC, 40.8%; with 786-0 renal (10 µM unless noted), 34.7%; in the test with COLO 205 colon, -53.3% (active); with DU-145 prostate (10 µM unless noted), 51.4%; in the test with K-562 leukemia (10 µM unless noted), 2.63% (active). Besides, the growth with MALME-3M melanoma (10 µM unless noted) is -14% (active); with MDA-MB-231 breast (10 µM unless noted), 37.7%; in the test with RXF 393 renal (10 µM unless noted) it was 29%; in the test on SF-268 CNS (10 µM unless noted) it was 79.1%; in the test with SF-295 CNS (10 µM unless noted), 43.7%; with SF-539 CNS (10 µM unless noted), 40.2%. Further, the figures for the growth in the test with UACC-257 melanoma (10 µM unless noted) and in the test with M14 melanoma (10 µM unless noted) were -2.88% (active) and -17.1% (active), respectively.

On to `C=C(CNCCc1ccc(O)cc1)[C@@H]1CC[C@]2(CO)CC[C@]3(C)[C@H](CC[C@@H]4[C@@]5(C)CCC(NCCc6ccc(O)cc6)C(C)(C)[C@@H]5CC[C@]43C)[C@@H]12` (some centres undefined), for which the growth in the test with NCI-H23 lung (10 µM unless noted) is -78.2% (active); in the test with NCI-H226 lung (10 µM unless noted) it was -61% (active); in the test with NCI-H322M lung it was -90.6% (active); in the test on HOP-62 NSCLC (10 µM unless noted), -90.7% (active); in the test on NCI-H460 lung (10 µM unless noted), -79.4% (active); in the test on HOP-92 NSCLC (10 µM unless noted) it was -88.4% (active). The growth in the test with NCI-H522 lung (10 µM unless noted) is -73.1% (active); in the test on A549/ATCC NSCLC it was -82.4% (active); with 786-0 renal (10 µM unless noted) it was -89.9% (active); in the test on COLO 205 colon it was -91.1% (active); in the test with DU-145 prostate (10 µM unless noted), -98.6% (active); in the test with K-562 leukemia (10 µM unless noted), -72.9% (active). The growth with MALME-3M melanoma (10 µM unless noted) is -88.2% (active); in the test with MDA-MB-231 breast (10 µM unless noted) it was -87.1% (active); in the test on RXF 393 renal (10 µM unless noted), -91.2% (active); in the test with SF-268 CNS (10 µM unless noted), -81.5% (active); with SF-295 CNS (10 µM unless noted) it was -92.9% (active); in the test with SF-539 CNS (10 µM unless noted), -88.2% (active). The growth is -80.5% (active) with UACC-257 melanoma (10 µM unless noted) and -85.4% (active) with M14 melanoma (10 µM unless noted).
